aSyn UTR act = Activators via SNCA 5'UTR binding, MLPCN. alpha-synuclein 5'UTR reporter, activators screen. 300,000 compounds, 7.1% hits. activity score, % (tested at 7.5 µM), hits read low; in the data active = activity score below about -60%
* hit, by the source's call. These entries were drawn from the full list.

SMILES	aSyn UTR act
Cc1ccc(C(=O)c2oc3ccc(Cl)cc3c2NC(=O)CN2CCN(C)CC2)cc1	-108*
CC/C(=N\NC(=O)c1ccc(N(C)C)cc1)c1ccccc1	-72*
CCCc1ccc(-c2cc(C(=O)NN3CCOCC3)c3ccccc3n2)cc1	-93*
O=C(NC(=S)Nc1ccc(N2CCCC2)cc1)c1ccccc1[N+](=O)[O-]	-104*
O=C(Nc1ccc(N2CCCC2)c(Cl)c1)c1ccc(Br)o1	-177*
COc1cccc(-c2ccc(-c3noc(-c4cccs4)n3)c(OC)n2)c1	-85*
CC(=O)Nc1ccc(S(=O)(=O)Nc2nc3ccccc3nc2Nc2ccc3ccccc3c2)cc1	-133*
CCc1nc(NC(C)(C)C)c2cnn(-c3ccccc3)c2n1	-129*
CC(=O)c1ccc(NC(=O)c2ccc([N+](=O)[O-])o2)cc1	-355*
CCO[C@@H]1OC(C(=O)NCc2nc3ccccc3[nH]2)=C[C@H](C(C)(C)C)[C@H]1CCCO	85
Cc1c(NC(=O)c2cc(-n3cnnc3)ccc2Cl)cccc1-c1nc2ccccc2s1	-90*
Cc1cccc(N(O)C(=O)Nc2cccc(Cl)c2)c1	-109*
CCOc1ccc(NC(=S)NCCCn2ccnc2)cc1	-77*
COc1cc(/C=N/NC(=O)c2ccccn2)ccc1OC(=O)c1ccc(Br)cc1	-84*
Cn1cc(Cl)c(C(=O)Nc2nc3ccc(Cl)cc3s2)n1	-197*
CCCc1cc(C(=O)Nc2ccccc2C(=O)OC)no1	-71*
c1ccc(-c2nc(-c3cccnc3)n[nH]2)cc1	-85*
Cn1nc(CC(=O)Nc2ccc(N3CCN(C(=O)OC(C)(C)C)CC3)cc2)c2ccccc2c1=O	77
COc1ccccc1NC(=O)c1ccc2[nH]c(C)c(C)c2c1	-145*
Oc1ccc(/C=N/Nc2ncc(Cl)cc2Cl)cc1	-73*
CC(=O)/C=C(\C)Nc1c(C)n(C)n(-c2ccccc2)c1=O	-82*
COc1ccc(/C=C/c2nc3ccccc3n2Cc2ccccc2OC)cc1	-153*
CCc1ccc(C(=O)c2cncc(Br)c2)cc1	-63*
CCCCCCCCC[n+]1cccc2c3ccccc3ccc21	69
C(=N\Nc1nc2ccccc2s1)/c1cccs1	-212*
SMILES	aSyn UTR act
c1ccc(-n2ncc3c(NCc4ccco4)ncnc32)cc1	-252*
COC(=O)c1ccc(NC(=O)c2ccc3nsnc3c2)cc1	-111*
COc1cc(Cl)ccc1OCc1cc(C(=O)N2C[C@]3(C)C[C@H]2CC(C)(C)C3)no1	-87*
N#C/C(=C\c1cccs1)C(=O)Nc1ccccn1	-75*
COC(=O)c1ccc(-c2nc(-c3ccc(Br)o3)no2)cc1	-108*
CCSc1nsc(NC(=O)Nc2ccc(F)cc2F)n1	-138*
CCOC(=O)c1sc(=NC(=O)c2ccccc2Br)n(C)c1C	-101*
O=C(Nc1nc(-c2ccc(-c3ccccc3)cc2)cs1)C1CCCO1 (centres undefined)	-65*
Cc1cccc(NC(=O)Cn2nnc3ccccc32)c1	-104*
Cc1ccc(Cn2cccc(NC(=O)c3ccco3)c2=O)cc1	-78*
CC(=O)Nc1ccc(N/C=C/C(=O)c2ccccc2)cc1	-255*
Cc1ccc(C(=O)NC2=NCCS2)cc1Cl	-110*
COc1cc(C)ccc1OCc1cc(C(=O)N(Cc2c(C)nn(C)c2C)C2CC2)no1	-81*
COc1cc2c(cc1NC(=O)COC(=O)C1CC(=O)N(Cc3ccco3)C1)oc1ccccc12 (centres undefined)	-145*
COc1ccc2c(c1)C(=O)CC(c1ccc3c(c1)OCCO3)O2 (centres undefined)	-272*
COc1ccc(C(=O)NCC(=O)c2ccccc2)cc1	-102*
COc1ccc(C2C=C(C)Nc3ncnn32)cc1 (centres undefined)	-154*
Cc1ccccc1OCC(=O)N/N=C/c1ccc([N+](=O)[O-])o1	-68*
O=C(CSc1nnc(-c2ccco2)n1Cc1ccccc1)c1ccccc1	-104*
CCCn1c(Sc2nnnn2-c2ccccc2)n[nH]c1=O	-98*
Cc1ccc(C(=O)CSc2nnc3ccccn23)c(C)c1	-74*
Cn1c(N)c(C(=O)Nc2ccc3ccccc3c2)sc1=S	-186*
Oc1ccccc1/C=N/Nc1ccccc1	-133*
O=C(Nc1ccc(Cl)cc1)C1=Cc2ccccc2OC1	-150*
CC(C)(C)C(=O)Nc1nc2cc3c(cc2s1)OCO3	-144*
SMILES	aSyn UTR act
Cc1ccc2cc3c(N)c(C(=O)N4CC(=O)Nc5ccccc54)sc3nc2c1	82
Cc1ccc(NC(=O)COc2ccc3c(c2)CCC3)nc1	-98*
O=C(NCc1ccco1)c1ccc(Oc2ccccc2)cc1	-87*
COCCNC(=O)/C(C#N)=C/c1cc(C)n(C2CCCCC2)c1C	-101*
CCCOC(=O)c1sc2nc3c(cc2c1N)C(=O)CCC3	-152*
Cc1ccc(-n2nnc(-c3ccnc4ccccc34)n2)cc1	-191*
Cc1csc(Nc2nc(N)c(C(=O)Nc3ccccc3)o2)n1	-131*
CNC(C)C#Cc1ccc2oc3cccc(OC)c3c(=O)c2c1 (centres undefined)	-128*
CCc1cc2cc(C(=O)Nc3ccc(F)cc3)sc2s1	-150*
COc1ccccc1C(=O)N/N=C/c1cnc2ccccc2n1	-102*
Cc1cc(C(=O)Nc2nnc(C3CCCCC3)s2)no1	-63*
O=[N+]([O-])c1cccc(NC(=S)Nc2nc(-c3ccc(Cl)cc3Cl)cs2)c1	73
Cc1ccc2nc(NC(=O)CSCC(=O)OCC(=O)c3ccc(Br)cc3)sc2c1	83
Cc1ccc(O)c(-c2cc(C(=O)Nc3cccnc3)[nH]n2)c1	-166*
O=C(NCC1CCCO1)c1cc(-c2ccc(Cl)cc2Cl)on1 (centres undefined)	-164*
Cn1c(N)c(-c2nc3cccnc3n2C)sc1=S	-95*
CCN=c1scc(-c2ccco2)n1/N=C/c1ccc(OC)c(O)c1	-228*
Clc1ccc(-c2cn3nc4c(nc3n2)CCCC4)cc1	88
Nn1c(SCc2cccc(F)c2)nnc1-c1cccnc1	-71*
Cc1ccc(C(=O)N/N=C2\CCc3ccccc32)c(C)c1	-139*
O=C(CSc1ncc(-c2ccccc2)[nH]1)Nc1ccccc1F	-126*
O=C(CSc1nnc(NC(=O)c2ccccc2F)s1)NCC1CCCO1 (centres undefined)	-72*
CC(C)(C)SCCNC(=O)Nc1ccccc1	-87*
N=C1C(c2nc3ccccc3[nH]2)=C(O)CN1c1ccccc1	-293*
Cc1ccc(NC(=O)c2ccc3c(c2)CCN3S(C)(=O)=O)cc1C	-112*
SMILES	aSyn UTR act
COc1ccc(C(=O)Nc2cccc(-c3nnc(-c4ccco4)o3)c2)cc1	-93*
Cc1ccccc1NC(=O)CSc1nc2ccccc2o1	-158*
Cc1ccc(CNC(=O)Cc2ccc(-c3ccccc3)cc2)cc1	73
CC1=Nc2cc(C(=O)NCc3ccco3)ccc2Sc2ccc(C)cc21	101
Cc1ccc(NCc2nc3ccccc3n2C)cc1	-111*
Cc1csc(NC(=O)c2ccc(S(C)(=O)=O)cc2)n1	-91*
CCc1nnc(NC(=O)c2cc(-c3ccccc3)nn2-c2ccccc2)s1	-165*
Cc1cccc(Nc2nnc(SC/C(O)=C(\C#N)c3nc4ccccc4[nH]3)s2)c1C	-63*
CCOc1cc(N2CCOCC2)c(OCC)cc1NC(=O)c1cc(-c2ccco2)nc2ccccc12	114
COCCOC(=O)c1[nH]c2c(c1C)C(=O)C(C(=O)OC)C(C)C2 (centres undefined)	-88*
CCOC(=O)c1cnc2cc3c(cn2c1=O)CCCC3	-132*
O=C(Oc1ccccc1C(=O)Nc1ccccc1)c1ccc(Br)c([N+](=O)[O-])c1	-121*
O=c1c(-c2ccc(O)cc2)coc2cc(OC3OC(CO)C(O)C(O)C3O)cc(O)c12 (centres undefined)	-83*
COc1ccc2c(c1)O[C@@H](c1cccc(C(F)(F)F)c1)[C@H](O)C2=O	62
O=C1NC(c2ccc(Br)cc2)Nc2sc3c(c21)CCC3 (centres undefined)	-96*
O=C1CCCN1CCC(=O)N1CCCC(CO)(Cc2ccccc2)C1 (centres undefined)	-98*
CCNC(=S)NNC(=O)c1csc(C(C)C)c1	-76*
Cc1nc2oc3ccc(F)cc3c(=O)c2cc1C(=O)O	-75*
O=C(NCCSc1ccccn1)c1ccc(Cl)cc1Cl	-93*

Bioassay records: PubChem, Broad Institute
